Source: PubChem
Hits are enriched below; roughly 4.8% of the tested compounds scored in any of these assays.
DAX1 inh-1: blocks DAX1 repression of SF-1 activated StAR promoter; HEK293T StAR-luciferase reporter, SF-1/DAX-1 repression relief; inhibition, % at 6.8 µM; 370,000 tested, 1.1% active; AID 652010;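 active = inhibition above the mean over all tested compounds plus 3 SD, cut at about 3.6% in these data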;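 note: 0% = DAX-1 cells with DMSO and 100% = cells lacking DAX-1 with DMSO; higher inhibition means more luminescence from relief of DAX-1 repression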
SMARCA2 act: SMARCA2 function activation, primary screen | MG213 cells, MMTV-luciferase reporter, dexamethasone, overnight | activation, % at 9.1 µM | 370,000 tested, 1% active; in the data active = activation above about 7.8%;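 note: 0% = vehicle wells and 100% = reference activator wells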
hcDAF-12 act: activators of H. contortus DAF-12 nuclear receptor. HEK293 hcDAF-12 lit1-tk-luc reporter, luminescence; 0% DMSO, 100% Δ7-dafachronic acid. activation, % at 6.8 µM. 370,000 tested, 1.4% active. AID 652067;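 active = activation above the mean of all tested compounds plus 3 SD, cut at about 5.5% in these data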;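 note: 100% = response to 3 µM Δ7-dafachronic acid high control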
DAX1 inh-2: NR0B1 (DAX1) inhibition; HEK293 Gal4-DAX1 luciferase reporter, luminescence; inhibition, % at 6.75 µM; 340,000 tested, 0.99% active; AID 504766;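 active = inhibition above the mean over all tested compounds plus 3 SD, cut at about 4.2% in these data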;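 note: 0% = DAX1-transfected cells with DMSO and 100% = empty-vector control cells with DMSO; inhibition shows as a rise in luminescence from relieved DAX1 repression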
Target sequence (P51843 207-470 limits assumed): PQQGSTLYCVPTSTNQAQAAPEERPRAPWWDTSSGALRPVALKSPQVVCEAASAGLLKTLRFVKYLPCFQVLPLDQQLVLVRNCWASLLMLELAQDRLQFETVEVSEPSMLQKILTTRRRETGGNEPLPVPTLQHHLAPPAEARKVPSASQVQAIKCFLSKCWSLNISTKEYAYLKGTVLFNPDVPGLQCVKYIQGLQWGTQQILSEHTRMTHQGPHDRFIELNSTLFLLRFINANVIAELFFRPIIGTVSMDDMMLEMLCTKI
hgDAF-12 ag: hgDAF-12 agonism, primary luciferase screen; 370,000 tested, 1.8% active; HEK293 GAL4-hgDAF12 UAS-luciferase reporter, agonist luminescence; normalized to butyrate control; activation, % at 6.8 µM;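 active = activation above a cutoff set at the mean of all screened compounds plus 3 SD, cut at about 10% in these data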;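 note: 0% = DMSO wells and 100% = sodium butyrate wells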
ssDAF12 agonist: activates DAF-12 receptor from parasite S. stercoralis; HEK293 ssDAF-12/GRIP1 lit1-tk-luc reporter, luminescence; % of 3 µM dafachronic acid response; activation, % at 6.8 µM; 370,000 tested, 1% active; AID 652126;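 active = activation above the mean over all tested compounds plus 3 SD, cut at about 0.9% in these data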;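 note: 0% = DMSO-only wells and 100% = 3 µM delta7-dafachronic acid wells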
Numbers without * were called inactive; nt = no result shown.

SMILES | DAX1 inh-1 | SMARCA2 act | hcDAF-12 act | DAX1 inh-2 | hgDAF-12 ag | ssDAF12 agonist
O=C(CSc1cccc[n+]1[O-])Nc1cc([N+](=O)[O-])ccc1Cl | 0 | 1 | -1 | 0 | 2 | -1
Cc1ccc(Nc2cc(C)nc(-c3ccccc3O)n2)cc1 | 0 | 4 | 0 | 2 | 13* | -1
COc1ccc(OCC(=O)Nc2ccc3c(c2)nc2n3CCSC2)cc1 | -1 | -4 | -2 | -1 | -4 | -1
N#C/C(=C(/O)COc1ccccc1)c1nc2ccccc2s1 | 0 | -2 | 1 | 4 | -1 | -1
CC1(C)CC(=O)c2cn3nc(C(F)(F)F)nc3nc2C1 | 1 | -1 | 0 | 0 | 0 | -1
COc1ccc2c(=O)c3c(=O)n(CCc4ccccc4)c(C(C)C)nc3oc2c1 | 0 | -2 | 1 | 4.7* | 0 | -1
Cc1cc(N2CCOCC2)ccc1/C=C\[N+](=O)[O-] | 0 | 1 | 1 | -1 | 4 | 16*
CCn1c(SCC(=O)Nc2cc(C)on2)nc2c([nH]c3ccccc32)c1=O | 1 | -2 | 6.0* | 0 | 1 | 0
CCOC(=O)C1=C(C)NC(=O)C(C(N)=O)C12CCCC2 (stereo not drawn) | 1 | -1 | 0 | 5.1* | -3 | -1
O=C(CCc1nnc(CCCc2ccccc2)o1)NCCN1CCOC1=O | 1 | -3 | 0 | 3 | -1 | -1
C(=N\N1CCN(c2ccccn2)CC1)/c1ccco1 | 0 | 1 | -2 | -1 | 2 | -1
O=C(O)C1CCCCC1C(=O)N1CCCC1 (stereo not drawn) | 1 | -4 | 0 | 0 | 2 | 1.5*
CCCCN1C(=O)C(CC(=O)NCCCN(C)C)CC(C(=O)N2CCCCCC2)=C1C (stereo not drawn) | 1 | -5 | 0 | nt | 4 | -1
NC(=O)c1c(NC(=O)c2cccs2)sc2c1CCCCCC2 | 1 | 2 | 1 | 1 | 9 | -1
COc1cccc(CNC(=O)CS(=O)(=O)Cc2nc(-c3ccc(C)cc3)oc2C)c1OC | -1 | 1 | 2 | 1 | -1 | -1
O=C(c1ccccc1)c1ccc2nc[nH]c2c1 | 1 | 0 | 6.3* | 0 | 7 | 0
CC1CCCC(NC(=O)CSc2ncccc2C(=O)O)C1C (stereo not drawn) | 0 | -1 | 2 | 1 | -2 | 1.2*
COc1ccc2c(c1)O/C(=C\c1sccc1C)C2=O | 0 | 2 | 2 | 0 | 11* | -1
CC(C)(C)c1cc(NC(=O)c2cccc([N+](=O)[O-])c2)no1 | nt | nt | nt | 1 | nt | nt
COc1ccccc1C(=O)NCCNC(=O)c1ccc(C)nc1 | 0 | -3 | -2 | 1 | -1 | -1
CC(C)CCN1C(Nc2ccccc2)=NC[C@@H]1CC(C)C | -1 | 1 | 6.3* | 1 | 1 | 0
COc1cc(C2C(C#N)=C(N)Oc3cc4c(cc32)OCO4)cc(OC)c1OC (stereo not drawn) | 4.4* | 0 | 0 | 1 | -1 | -1
C=CCOc1ccc2c3c(c(=O)oc2c1)CCCC3 | -1 | -1 | -1 | 4.3* | 1 | -1
C/C(=C\C(=O)c1ccccc1)Nc1ccc(O)cc1 | -1 | -2 | -1 | -1 | -3 | 1.1*
Cc1sc2ncnc(N/N=C/c3cccc(O)c3)c2c1C | 2 | 1 | 5.6* | 3 | 8 | 0
SMILES | DAX1 inh-1 | SMARCA2 act | hcDAF-12 act | DAX1 inh-2 | hgDAF-12 ag | ssDAF12 agonist
N#Cc1cc(Nc2c(N)nc[nH]c2=O)c([N+](=O)[O-])cc1C#N | 0 | 1 | 6.0* | 0 | 3 | 0
N/C(=N\c1nc2ccccc2o1)NC(=O)c1ccccc1 | 2 | 1 | 0 | 3 | 9 | -1
O=C(COC(=O)/C=C/c1ccc(Cl)cc1)NC1CC1 | 0 | 1 | 2 | -1 | 2 | 1
Cc1ccc2ccccc2c1C(O)c1ncc(-c2ccc(Cl)cc2)[nH]1 (stereo not drawn) | 0 | -2 | 4 | nt | 2 | -1
Cc1ccc2c(CN3CCC(C)CC3)cc(=O)oc2c1 | 2 | 6 | 3 | 2 | 11* | -1
Cc1nc2ccc(NC(=O)COc3ccccc3C)cc2s1 | 0 | 3 | -1 | 1 | 1 | -1
CS(=O)(=O)N(Cc1ccccc1)c1ccccc1C(=O)N1CCN(c2ccccc2)CC1 | 0 | -3 | -3 | 0 | -2 | 0
Nc1ccc2nc(SCc3ccccc3F)sc2c1 | 0 | 6 | 5 | 3 | 8 | 1.0*
CC(=O)Nc1ccc(/C=N/NC(=O)c2cc(-c3ccco3)nc3ccccc23)cc1 | -1 | -2 | 1 | 4 | 0 | 0
Cc1ccnc(NC(=O)CCC(=O)N(CC(=O)NC(C)(C)C)c2ccc3c(c2)OCCO3)c1 | 0 | -2 | -2 | -1 | -2 | -1
CCCCCCC1(C)NC(=S)N(c2ccccc2)N1 (stereo not drawn) | 0 | 1 | 1 | 0 | 1 | 5.7*
CC1=NN(C(=O)c2ccco2)C(O)(c2ccccc2)C1 (stereo not drawn) | 1 | 1 | 3 | 6.3* | 11* | 1.0*
Cn1c(=NC(=O)c2ccccc2[N+](=O)[O-])sc2cccc(F)c21 | 3 | 4 | 0 | 3 | 13* | -1
O=C(NC(=S)Nc1ccccc1F)C1CCCCC1 | 1 | 2 | -2 | 3 | 5 | -1
O=C(COC(=O)/C=C/c1ccc(F)cc1)Nc1ccc(Cl)cn1 | 0 | -5 | 2 | -1 | 1 | -1
O=C(Nc1nc(-c2ccccc2)ns1)c1ccncc1 | -1 | 3 | 0 | 8.4* | 2 | 0
CC1CC(CC(=O)NNc2nc(-c3ccccc3)cs2)C(=O)O1 (stereo not drawn) | -2 | 6 | 0 | 6.1* | 0 | -1
CCOC(=O)COc1ccc(S(=O)(=O)NC2CC2)cc1 | -1 | -2 | 0 | -1 | -1 | 0
C=CCN(CC#CC1=CCCCC1)Cc1ccc(OC)cc1OC | 0 | -2 | -2 | nt | 2 | -2
O=C(O)CCCNC(=O)c1ccccn1 | -1 | 1 | 0 | 0 | 2 | -1
COc1cc(CN2CCNC(=O)C2CC(=O)NCc2csc(C(C)C)n2)cc(OC)c1 (stereo not drawn) | 1 | -2 | 1 | 0 | 4 | -1
